Experimental data reported in PubChem BioAssay AID1053126 (Broad Institute, 2014).
Entries with a potency or affinity are not part of this list. Activity calls are given as the source filed them.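 How the source made its calls: active means cell killing with a fitted half-effect concentration at or below twice the top valid dose; inconclusive means flat curve with 30 to 70 percent drop, or poor fit; inactive means the rest.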

Experiment: viability loss in HEK293T kidney cells – cell-based, ATP luminescence, cherry-pick, set 6, cytotoxicity control, dose response (AID 1053126)
Settings: CellTiter-Glo ATP luminescence, 72 h; series mostly up to 26 µM

For `Nc1ccc2ccc3cccc[n+]3c2c1`, which outcome is on record?
The outcome was “inactive”.

Which outcome does the source give for `CC(C)OP(=O)(O)NC(=O)c1ccccc1` here?
The outcome was “inactive”.

For `CC12CC(c3ccccc3O1)C(C(=O)OCc1ccccc1)C(=O)N2` (stereo not drawn), which outcome is on record?
The outcome was “inactive”.
